# Results reported in PubChem BioAssay.
# Values without a mark were called inactive.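 Rule for the calls: active = viability at or below 10% of carrier control in both of two separate runs; inconclusive = viability at or below 10% in only one of the two runs; inactive = the rest.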
# Experiment: reduced viability of SK-BR-3 breast cancer cells – cell-based, 24 h, human, pilot screen (AID 572);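 note: compound exposure lasted between 18 and 24 h rather than exactly 24 h; 100% = carrier-treated control wells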
# Settings: SK-BR-3 viability, CellTiter-Glo luminescence, at 10 µM, hits give low values
row,SMILES,viability
1,CCOc1ccc(N(CC(=O)Nc2ccc(C)c(C)c2)S(=O)(=O)c2c(C)noc2C)cc1,101%
2,CCCn1c(OC)nc2c1c(=O)n(C)c(=O)n2C,89.5%
3,COc1cc2[nH]c(=O)n(CCCCCC(=O)N3CCN(c4ccccn4)CC3)c(=O)c2cc1OC,104%
4,CCOc1ccc(N(CC(=O)NC2CCCCC2)S(=O)(=O)c2c(C)noc2C)cc1,79.5%
5,O=C(c1ccco1)N1CCN(C(=O)c2sccc2-c2ccccc2)CC1,93%
6,CCSC1=C(C#N)C(c2ccccc2OC)CC(=O)N1 (centres undefined),92%
7,CCOC(=O)Cn1nc(-c2ccc(Cl)cc2)cc1N,78%
8,CC(C(=O)N1CC2(C)CC1CC(C)(C)C2)N1C(=O)c2ccccc2C1=O (centres undefined),84%
9,COc1cccc(N(C(C)=O)c2nc(C)cc(C)c2C#N)c1,102%
10,COc1cccc(NC(=O)c2ccco2)c1,99%
11,Cc1ccc(Cn2c(CN3CCOCC3)nc3c2c(=O)n(C)c(=O)n3C)cc1,80.5%
12,CCOc1ccc(NC(=O)CSc2nccn2C)cc1,103%
13,Cc1nc2ccc(Br)cn2c1NC(C)(C)C,89.5%
14,COc1ccccc1C(=O)NCCc1nc2ccccc2n1C,118%
15,Cn1ccnc1SCC(=O)Nc1ccc2ccccc2c1,96.5%
16,c1nc(NCC2(N3CCOCC3)CCCCC2)c2ccsc2n1,82.5%
17,Cc1noc(C(=O)Nc2ccc3c(c2)OCO3)c1Cl,84.5%
18,Cc1ccc(S(=O)(=O)N2CCOCC2)cc1C(=O)Nc1nc(-c2cccnc2)cs1,106%
19,Cc1cccc(C)c1OCc1nnc(SCC(=O)Nc2ccccc2F)o1,95.5%
20,CCN(CC)CCCN1C(=O)C(O)=C(C(=O)c2ccco2)C1c1ccc(C)o1 (centres undefined),102%

row,SMILES,viability
1,Cc1ccc(S(=O)(=O)C(C#N)c2nc3ccccc3nc2N2CCCCC2)cc1 (centres undefined),124%
2,C(/CCc1ccccc1)=N\n1cnnc1,105%
3,CCOCCCNC(=O)C(c1ccccc1)N(Cc1ccc2c(c1)OCO2)C(=O)CNC(C)=O (centres undefined),100%
4,COc1ccccc1N1CCN(c2cc(=O)n(Cc3ccc(F)cc3)c(=O)[nH]2)CC1,99%
5,CNC(=O)C1C2C=CC3(O2)C1C(=O)N(C1CC1)C3C(=O)NCc1ccc(OC)cc1 (centres undefined),99.5%
6,CCCSc1nc2c(cnn2-c2ccc(C)cc2)c(=O)[nH]1,93%
7,Nn1c(Cc2ccccc2F)nnc1SCC(=O)N1CC(=O)Nc2ccccc21,112%
8,CCc1ccc(N2CC(C(=O)OCC(=O)NC3CCS(=O)(=O)C3)CC2=O)cc1 (centres undefined),100%
9,Cc1ccccc1Cn1ccc(NC(=O)c2onc(C)c2Cl)n1,107%
10,O=C(CSc1ccc2nnc(-c3ccccc3)n2n1)N1CCN(c2ccccc2)CC1,93.5%
11,CC(C)C(NC(=O)c1ccc(S(=O)(=O)N2CCOCC2)cc1)c1nc2ccccc2[nH]1 (centres undefined),104%
12,Cc1ccc(SCC(=O)NCCN2C(=O)CSC2=O)c(C)c1,99.5%
13,N#Cc1c2n(c(=O)[nH]c1=O)CCCCC2,112%
14,CCN(C1CCCCC1)S(=O)(=O)c1ccc(S(=O)(=O)N2CCN(CCC#N)CC2)cc1,105%
15,COc1cccc2c(=O)c3c(cnn3C)n(C)c12,106%
16,Cc1nnc(N2C(=O)C(O)=C(C(=O)c3ccco3)C2c2ccc(F)cc2)s1 (centres undefined),99%
17,CC1(C)CC(=O)C(C=NCC2CCNCC2)=C(O)C1,104%
18,CCOC(=O)C(C)Sc1nnc(Cc2cc(=O)[nH]c(=O)[nH]2)n1-c1ccc(Cl)cc1 (centres undefined),92.5%
19,O=C(CS(=O)(=O)Cc1ccccc1)Nc1nc2ccccc2s1,104%
